Source: PubChem BioAssay (NCI)
About 83,000 compounds went through this panel and 20% of them were active in at least one assay; those are over-represented in the sample as a whole.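 Growth was measured after 48 h exposure to one concentration of compound in 96-well plates. Values under 10 count as active.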 Unmarked numbers belong to inactive results. Activity calls are given as the source filed them.

Columns and labels:
Assay in all cases: NCI-60 one-dose screen, 48 h (100 = growth as untreated, 0 = no growth, -100 = all killed)
Conditions in all cases: 10 µM unless noted
T-47D breast = system: T-47D breast
BT-549 breast = system: BT-549 breast
MDA-MB-435 melanoma = system: MDA-MB-435 melanoma
SW-620 colon = system: SW-620 colon
HCT-116 colon = system: HCT-116 colon
HCC-2998 colon = system: HCC-2998 colon
KM12 colon = system: KM12 colon
MCF7 breast = system: MCF7 breast

SMILES	growth (T-47D breast)	growth (BT-549 breast)	growth (MDA-MB-435 melanoma)	growth (SW-620 colon)	growth (HCT-116 colon)	growth (HCC-2998 colon)	growth (KM12 colon)	growth (MCF7 breast)
COC(=O)c1ccccc1C(=O)c1c(C)cc(C)cc1C	88.8%	106%	97.6%	93.2%	99.7%	94.4%	102%	
COc1nc2ccccc2s1	99.2%	90.6%	105%	93%	103%		102%	87.8%
CC(=O)N(C)N=Nc1ccc(C)cc1	102%	90.1%	103%	98.6%	101%	91.5%	118%	
O=C(NC(=S)N1CC=CCC1)c1ccccc1	110%	93.6%	109%	103%	102%		112%	101%
N#CC1(O)CCCCC1	103%	93.9%	99.3%	110%	103%	93.3%		
CCOC(=O)c1cc(C)[nH]c(=O)c1C#N	107%	92.9%	86%	107%	99.9%		103%	104%
OCCOc1ccc(-c2cc(-c3ccccn3)nc(-c3ccccn3)c2)cc1	17.4%	15.9%	22.5%	2.05% (active)	6.4% (active)		8.52% (active)	1.69% (active)
COc1ccc(/C=N/NC(=O)COCC(=O)N/N=C/c2ccc(OC)cc2)cc1	104%	118%	98.2%	108%	111%	111%	107%	95.9%
O=C1NCC2CCCC1C2 (stereo not drawn)	118%	98.3%	112%	120%	101%	93.1%		
Cc1ccc(S(=O)(=O)Oc2ccc3sc4c(CO)ccc(NCCN(C)C)c4c(=O)c3c2)cc1	-51.8% [100 µM] (active)	-91.2% [100 µM] (active)	-98% [100 µM] (active)	-88% [100 µM] (active)	-75.9% [100 µM] (active)	-88.2% [100 µM] (active)	-68.6% [100 µM] (active)	-76.1% [100 µM] (active)
Cc1c(-c2ccc(C3CCCCC3)cc2)nc2ccc(F)cc2c1C(=O)O	66.1%	65.2%	34.5%	30.6%	24.8%	49.9%		
Nc1ccccc1SC1CC(=O)N(c2ccc(Cl)c(Cl)c2)C1=O (stereo not drawn)	74.8%	124%	101%	98.8%	87.4%		100%	112%
c1ccc(Nc2ccccn2)nc1	84.6%	108%	104%	108%	99.8%		116%	84.9%
CSCC[C@@H]1C(=O)N(C)[C@H](C(C)(C)C)N1C(=O)c1ccccc1	104%	107%	106%	102%	101%	105%	101%	
CCC(/C=C\C(C)=O)CC	101%	103%	100%	99%	97.3%	106%		
O=C(NCc1ccco1)Nc1cccc2c(NC(=O)NCc3ccco3)cccc12	69.2% [100 µM]	57.1% [100 µM]	40% [100 µM]	23.1% [100 µM]	15% [100 µM]	74.5% [100 µM]	61.1% [100 µM]	
C/C(Cc1ccccc1)=N\O	117%	107%	98.3%	98.4%	101%		103%	107%
CCOC(=N)CC(=O)Nc1cccc(C)c1Cl	95%	103%	98.6%	94.9%	96.3%	102%	96.7%	
CN(C)c1ccc2nc3ccc(=[N+](C)C)cc-3oc2c1	14.4%	63.2%	55.1%	9.01% (active)	6.48% (active)	43.3%		
O=C(O)C1CCCN1C(=O)OCc1ccccc1 (stereo not drawn)	102%	85.8%	102%	111%	107%		113%	90%

SMILES	growth (T-47D breast)	growth (BT-549 breast)	growth (MDA-MB-435 melanoma)	growth (SW-620 colon)	growth (HCT-116 colon)	growth (HCC-2998 colon)	growth (KM12 colon)	growth (MCF7 breast)
C=CCC(OC(C)=O)c1ccc(OC)c(OC)c1 (stereo not drawn)	112%	116%	110%	98%	103%		99%	
O=c1[nH]c(=O)c2cc(Cl)cc(Cl)c2[nH]1	111%	91.4%	113%	105%	98.3%		106%	
O=S(=O)(O)C(C(I)I)S(=O)(=O)O	118%	118%	104%	105%	107%	101%	103%	
C=C(c1ccc(N(C)C)cc1)c1ccc(N(C)C)cc1	26.9%	-5.95% (active)	-67.6% (active)		5.45% (active)	5.58% (active)	26.5%	13.5%
Cn1c(=O)[nH]c2ccccc2c1=O	95.2%	91.3%	101%		103%	112%	102%	90.2%
CCOC(=O)N[C@H]1CCc2cc(OC)c(OC)c(OC)c2-c2ccc(SC)c(=O)cc21	47.7%	-9.25% (active)	-17.1% (active)	17.4%	2.61% (active)	12.2%	2.56% (active)	
CCCCCC/C=C\CCCCCCCCCc1cc(O)cc(OC)c1O	-61.8% (active)	3.38% (active)	13.3%		5.45% (active)	35.7%		6.81% (active)
COC1(OC)C2(Cl)C(Cl)=C(Cl)C1(Cl)C1COCC12 (stereo not drawn)	96.2%	105%	99%		91.5%	105%	111%	101%
COC1C(=O)CCC2(CO2)C1(O)C1(C)OC1CCC(C)C (stereo not drawn)	81.2%	77.4%	63.8%	60.5%	52.5%	76.4%	74%	
CCN(CC)c1ccc2nc3ccc(N=Nc4ccc(N(C)C)cc4)cc3[n+](-c3ccccc3)c2c1	0.779% (active)	-23.3% (active)	-87.3% (active)	-82.5% (active)	-70.3% (active)	-69.7% (active)	-64.3% (active)	
COc1cc(OC)c2cc(C(=O)c3ccc(C#N)cc3)c(=O)oc2c1	88.2%	87.3%	94.6%	106%	92.1%	107%	97.5%	
C=CCNC(=S)N/C=C(/C(=O)c1ccccc1)c1ccccc1	99.4%	98.2%	98.6%		115%	105%	104%	97.6%
COc1cccc2c1Cc1ccccc1-2	101%	106%	103%		101%	98.5%	104%	100%
ClCc1cccc2c(CCl)cccc12	4.84% (active)	-74% (active)	84.3%	70.8%	-86.3% (active)	55.8%	13.7%	
Nc1cc(F)ccc1[N+](=O)[O-]	104%	103%	111%		97.9%	102%	104%	97.6%
NC(=O)OCCO	94.4%	94.9%	111%	106%	90.6%	97.9%	98.7%	
N#CCCN1C(=O)CCC1C(=O)O (stereo not drawn)	121%	107%	110%	96.6%	97.6%		103%	
COc1cc(CC#N)c([N+](=O)[O-])cc1OC	105%	105%	111%	119%	93.5%	108%	104%	
NC(CCl)=NCC12CC3CC(CC(C3)C1)C2	15.7%	1.18% (active)	-3.63% (active)		-69.2% (active)	-17.9% (active)	-31.6% (active)	-29.1% (active)
Cc1ccccc1NC(=O)Oc1ccc(Cl)cc1C(=O)c1ccccc1	104%	92.3%	103%		90.2%	107%	90.4%	105%
